Results filed as inconclusive are left out. Activity calls are given as the source filed them. Calls come from the whole dose curve.

Consider 40 compounds from PubChem BioAssay (Tox21).

A short description of this assay: qHTS assay to identify small molecule agonists of the hypoxia (HIF-1) signaling pathway - cell viability counter screen (AID 1224844). Note: nearly all actives have a fitted effect of over 50% in size. The note with it: HRE-bla ME-180 viability, CellTiter-Glo luminescence, 17 h; series mostly up to 76.8 µM. From the text:
National Center for Advancing Translational Sciences [NCATS]
NIH Chemical Genomics Center [NCGC]
U.S. Environmental Protection Agency [EPA]
National Institutes of Environmental Health Sciences [NIEHS]
National Toxicology Program [NTP]
U.S. Food and Drug Administration [FDA]
Hypoxia-inducible factor-1 (HIF-1) is the major hypoxia-regulated transcription factor that controls cellular responses to low oxygen concentration. HIF-1 is composed of two subunits: hypoxia responsive HIF-1-alpha and constitutively expressed HIF-1-beta, which is also known as aryl hydrocarbon receptor nuclear translocator. During hypoxic conditions, HIF-1-alpha heterodimerizes with HIF-1-beta and translocates into the nucleus where the HIF-1 complex binds to the hypoxia-response element (HRE) and activates expression of target genes such as VEGF (vascular endothelial growth factor). The HIF-1 pathway is essential to normal growth and development, and is involved in the pathophysiology of cancer, inflammation, and ischemia.
Using a beta-lactamase reporter-gene under control of the hypoxia response element, a cell-based assay [CellSensor(TM) HRE-bla ME-180 from Life Technologies, Carlsbad, CA] was used to measure hypoxia-induced signaling. Tox21 10K library compounds were measured for their ability to induce the reporter gene activity. The cytotoxicity of the Tox21 compound library against HRE-bla ME-180 cell line was tested in parallel by measuring cell viability using CellTiter-Glo assay (Promega, Madison, WI) in the same assay wells.
Tox21 Assay Protocol Summary:
HRE-bla ME-180 cells were dispensed at 2,000 cells per well in 6 uL of assay medium containing 0.5% dialyzed FBS into black wall/clear-bottom 1536-well plates using a Multidrop Combi (Thermo Scientific, Waltham, MA) dispenser. After the assay plates were incubated at 37C and 5% CO2 for 5 hrs, 23 nL of compounds dissolved in DMSO, positive controls or DMSO only was transferred to each well of the assay plate using a Pintool station (Kalypsys, San Diego, CA). The assay plates were incubated at 37C and 5% CO2 for 17 hrs. One uL of LiveBLAzerTM B/G FRET substrate (CCF4-AM) (Life Technologies) was added to each well using a Flying Reagent Dispenser (FRD, Aurora Discovery, San Diego, CA). After 2 hr incubation at room temperature, fluorescence intensity (405 nm excitation, 460 nm and 530 nm emissions) was measured using an Envision plate reader (PerkinElmer, Shelton, CT). For cytotoxicity, 4 ul/well of CellTiter-Glo reagent was added into the assay plates using an FRD. After 30 min incubation at room temperature, the luminescence intensity was measured using a ViewLux plate reader (PerkinElmer).
As for `CCC1COC(=O)O1` (stereo not given), the call was inactive.

As for `Cc1cc(C)cc([N+](=O)[O-])c1`, the compound was classed as inactive.

Turning to `Cc1nc2n(c(=O)c1CCN1CCC(C(=O)c3ccc(F)cc3)CC1)CCS2`, the compound was classed as inactive.

Regarding `O=C(O)/C=C/c1ccccc1`, the compound was classed as inactive.

Consider `CC(=O)OC(C)(C)Cc1ccccc1`, for which the compound was classed as inactive.

`O=c1cc(O)c(Cl)c[nH]1`: the compound was classed as inactive.

`Nc1ccnc(=O)[nH]1`: the result was inactive.

For the compound `CO[Si](CCCS)(OC)OC`, the outcome was inactive.

Regarding `CCCCCCCCCCCCCC(=O)OC`, the result was inactive.

Regarding `CC(C)CCCC(C)CC=O` (stereo not given), the result was inactive.

In the case of `Cc1cc(O)c2c(c1)C(=O)c1cccc(O)c1C2=O`, the compound was classed as inactive.

Regarding `O=C(O)C(=O)Nc1cccc(-c2nn[nH]n2)c1`, the compound was classed as inactive.

Take `CN[C@@H]1[C@H](O)[C@H](NC)[C@H]2O[C@@]3(O)C(=O)C[C@@H](C)O[C@H]3O[C@@H]2[C@H]1O`: the compound was called inactive.

On to `O=C1CC[C@H](C(=O)N2CCCCC2)N1`, for which the compound was classed as inactive.

As for `NS(=O)(=O)c1cc2c(cc1Cl)NC(CC1CCCC1)NS2(=O)=O` (stereo not given), the outcome was inactive.

For `CC(=O)OC[C@H]1O[C@@H](OC(C)=O)[C@H](OC(C)=O)[C@@H]1OC(C)=O`, the compound was classed as inactive.

Take `CCCOCCOCCOCCO`: the call was inactive.

With `SCCSCCS`, the call was inactive.

As for `COCC(=O)Nc1c(I)c(C(=O)NCC(O)CO)c(I)c(C(=O)N(C)CC(O)CO)c1I` (stereo not given), the outcome was inactive.

As to `O=C(O)CCNC(=O)c1ccccc1`, the outcome was inactive.

With `O=C(O)c1ccc(OCCN2CCCCC2)cc1`, the result was inactive.

As to `C=CCOC(=O)c1ccc(C(=O)OCC=C)c(C(=O)OCC=C)c1`, the outcome was inactive.

As to `CCCCC[Si](OCC)(OCC)OCC`, the result was inactive.

Take `CCCCCC1Nc2cc(C(F)(F)F)c(S(N)(=O)=O)cc2S(=O)(=O)N1` (stereo not given): the result was inactive.

Consider `C[C@H](CCC(=O)NCC(=O)O)[C@H]1CC[C@H]2[C@@H]3[C@H](O)C[C@@H]4C[C@H](O)CC[C@]4(C)[C@H]3C[C@H](O)[C@]12C`, for which the call was inactive.

With `O=S(=O)(O)CCO`, the result was inactive.

For `CCCCCCCCCCCCCCCCCCN(C)C`, the compound was called inactive.

With `Cc1ccccc1N1CCN(CCc2nnc3n2CCCC3)CC1`, the outcome was inactive.

For the compound `O=C1OC(=O)c2ccccc21`, the compound was called inactive.

Regarding `NS(=O)(=O)c1ccc(Cl)c(S(N)(=O)=O)c1`, the call was inactive.

For `CCOC(=O)CCCCCCCCC(=O)OCC`, the compound was called inactive.

Take `COc1cc(C=O)ccc1OC(=O)C(C)C`: the outcome was inactive.

Consider `C=CCOc1c(Br)cc(C(C)(C)c2cc(Br)c(OCC=C)c(Br)c2)cc1Br`, for which the result was inactive.

With `O=C1OC(=O)c2cc(Oc3ccc4c(c3)C(=O)OC4=O)ccc21`, the call was inactive.

In the case of `CCCC(C)CC` (stereo not given), the compound was called inactive.

Turning to `O=c1[nH]c(=O)c2ccccc2o1`, the result was inactive.

`C1=CCC(c2ccccc2)CC1` (stereo not given): the result was inactive.

For `CCCCC(CC)COC(=O)c1ccccc1` (stereo not given), the compound was classed as inactive.

`COc1ccc(/C=N/NC(=O)c2ccncc2)cc1OC`: the outcome was inactive.

`CC(=O)OCC(=O)[C@@]1(O)[C@H](OC(C)=O)C[C@H]2[C@@H]3CCC4=CC(=O)C=C[C@]4(C)[C@@]3(F)[C@@H](O)C[C@@]21C`: the outcome was inactive.
